Source: PubChem BioAssay (Tox21)
Records with an inconclusive call do not appear. Activity calls are given as the source filed them. Unless noted, calls come from the whole dose curve; as a rule, active = well fitted curve in the direction sought with a large enough effect in the repeat runs; inconclusive = weak or mixed curves; inactive = no such curve, though single readings can be large; an effect the other way counts as inactive or inconclusive.

Legend:
[1] = qHTS assay to identify small molecule agonists of the hypoxia (HIF-1) signaling pathway - cell viability counter screen (AID 1224844; calls by dose curve; note: nearly all actives have a fitted effect of over 50% in size)
Method in brief: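 Viability counter screen: HRE-bla ME-180 cells plated 5 hrs before compound addition, treated 17 hrs at 37C and 5% CO2, then CellTiter-Glo added after the FRET reporter read; luminescence after 30 min.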

[2] = qHTS assay to identify small molecule agonists of H2AX (AID 1224845; active = well fitted activation curve with a large enough effect in the signal ratio in the repeat runs, not every such curve was filed as active; the % refers to the signal ratio)
Method in brief: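 Wild-type CHO-K1 cells, plated overnight, exposed 3hr at 37C to 15 concentrations (0.76% DMSO final). Lysed, then HTRF anti-pH2AX (S139) cryptate and anti-H2AX-d2 antibodies, 24 hr room temperature; 665/620 nm emission read.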

[3] = qHTS assay to identify small molecule agonists of the hypoxia (HIF-1) signaling pathway (AID 1224846; active = well fitted activation curve with a large enough effect in the signal ratio in the repeat runs, not every such curve was filed as active; the % refers to the signal ratio)
Method in brief: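 Agonist mode reporter screen. ME-180 cells stably expressing bla under HRE control received test compounds in DMSO for 17 hrs (37C, 5% CO2), and beta-lactamase activity was then detected with the CCF4-AM FRET substrate.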

[4] = qHTS assay to identify small molecule agonists of H2AX - cell viability counter screen (AID 1224847; calls by dose curve; note: nearly all actives have a fitted effect of over 30% in size; note: potency is the fitted concentration of half-maximal effect)
Method in brief: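 Counter-screen for viability: CellTiter-Glo ATP luminescence read after 3 h compound treatment (15-point titration, 0.76% DMSO final) of CHO-K1 cells at 37C, with 30 min room-temperature reagent incubation.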

[5] = qHTS assay to identify small molecule agonists of the estrogen related receptor (ERR) signaling pathway from Tox21 library (AID 1224849; calls by dose curve; note: nearly all actives have a fitted effect of over 15% in size); details: ERR reporter cell line, ONE-Glo luciferase, 18 h; at 92.4 µM (top of the series) unless noted
Method in brief: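 Quantitative HTS in agonist format: NTP ERR cell line, compounds transferred in DMSO after 6 h plating, 18 h incubation at 37 C, ONE-Glo luminescence endpoint.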

[6] = qHTS RealTime-Glo MT Cell Viability Assay in HepG2 cells - 24 hour (AID 1224867); note: nearly all actives have a fitted effect of over 50% in size; note: potency is the fitted concentration of half-maximal effect
Method in brief: (§1)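 HepG2 cells were seeded at 600 cells/well together with NanoLuc luciferase and a cell-permeant prosubstrate, preincubated 5 h at 37 C/5% CO2, then pin-dosed with compounds in DMSO. Nonlytic luminescence from viable cells was read at each time point.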

[7] = qHTS RealTime-Glo MT Cell Viability Assay in HepG2 cells - 40 hour (AID 1224870); note: nearly all actives have a fitted effect of over 50% in size; note: potency is the fitted concentration of half-maximal effect
Method in brief: (§2)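 HepG2 cells (600/well) mixed with RealTime-Glo MT reagent, settled 5 h at 37 C/5% CO2 before compound addition. Nonlytic NanoLuc luminescence from viable-cell prosubstrate reduction read repeatedly during 40 h treatment at 37 C.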

[8] = A CellTox Green Cytotoxicity Assay to monitor cytotoxicity in HEK293 cells - 40 hour (AID 1224871); note: nearly all actives have a fitted effect of over 45% in size; note: potency is the fitted concentration of half-maximal effect
Method in brief: (§3)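 Dead-cell fluorescence measured kinetically: asymmetric cyanine dye, HEK293, 600 cells/well, 5 h settle, 23 nL cpd/DMSO, 37 C, reads 0–40 h every 8 h.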

[9] = qHTS RealTime-Glo MT Cell Viability Assay in HEK293 cells - 16 hour (AID 1224872); note: nearly all actives have a fitted effect of over 50% in size; note: potency is the fitted concentration of half-maximal effect
Method in brief: (§4)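 HEK293 cells were seeded at 600 cells/well together with NanoLuc luciferase and cell-permeant prosubstrate, preincubated 5 h at 37 C/5% CO2, then given compound in DMSO by pintool. Luminescence from viable-cell prosubstrate reduction was read repeatedly over 40 h.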

[10] = qHTS RealTime-Glo MT Cell Viability Assay in HepG2 cells - 8 hour (AID 1224873); note: nearly all actives have a fitted effect of over 55% in size; note: potency is the fitted concentration of half-maximal effect
Method in brief: as §2

[11] = A CellTox Green Cytotoxicity Assay to monitor cytotoxicity in HEK293 cells - 24 hour (AID 1224875); note: nearly all actives have a fitted effect of over 45% in size; note: potency is the fitted concentration of half-maximal effect
Method in brief: as §3

[12] = A CellTox Green Cytotoxicity Assay to monitor cytotoxicity in HepG2 cells - 16 hour (AID 1224876); note: nearly all actives have a fitted effect of over 45% in size
Method in brief: (§5)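 First, HepG2 cells (600/well) mixed with reagent were plated; second, after 5 h at 37 C they received compounds via pintool; third, fluorescence was measured at 0 h through 40 h at 8 h intervals.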

[13] = qHTS RealTime-Glo MT Cell Viability Assay in HepG2 cells - 32 hour (AID 1224877); note: nearly all actives have a fitted effect of over 55% in size; note: potency is the fitted concentration of half-maximal effect
Method in brief: as §1

[14] = A CellTox Green Cytotoxicity Assay to monitor cytotoxicity in HepG2 cells - 24 hour (AID 1224878); note: nearly all actives have a fitted effect of over 45% in size
Method in brief: as §5

[15] = A CellTox Green Cytotoxicity Assay to monitor cytotoxicity in HepG2 cells - 40 hour (AID 1224879); note: nearly all actives have a fitted effect of over 40% in size; note: potency is the fitted concentration of half-maximal effect
Method in brief: as §5

[16] = qHTS assay to identify small molecule antagonists of the estrogen related receptor (ERR) signaling pathway from Tox21 library (AID 1224848); note: nearly all actives have a fitted effect of over 50% in size; note: potency is the fitted concentration of half-maximal effect
Method in brief: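 Compounds dissolved in DMSO are pin-transferred onto ERR reporter cells (2,000 per well) that have settled for 6 h at 37 C. Plates then incubate 18 h at 37 C before ONE-Glo luciferase reagent and a luminescence read 30 min later.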

[17] = qHTS RealTime-Glo MT Cell Viability Assay in HEK293 cells - 32 hour (AID 1224868); note: nearly all actives have a fitted effect of over 50% in size; note: potency is the fitted concentration of half-maximal effect
Method in brief: as §4

[18] = A CellTox Green Cytotoxicity Assay to monitor cytotoxicity in HEK293 cells - 0 hour (AID 1224869); note: nearly all actives have a fitted effect of over 50% in size
Method in brief: as §3

[19] = qHTS RealTime-Glo MT Cell Viability Assay in HEK293 cells - 40 hour (AID 1224874); details: RealTime-Glo luminescence; max response: stronger effect = lower value; note: nearly all actives have a fitted effect of over 50% in size; note: potency is the fitted concentration of half-maximal effect
Method in brief: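 600 HEK293 cells per well, dispensed already mixed with RealTime-Glo MT reagents. Compound dosing came 5 h later. The same wells were read for luminescence at 0, 8, 16, 24, 32 and 40 h of exposure at 37 C.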

[20] = target: Thyrotropin receptor (Homo sapiens) (UniProt P16473); test: qHTS assay to identify small molecule agonists of the thyroid stimulating hormone receptor (TSHR) signaling pathway (AID 1224843; calls by dose curve; note: nearly all actives have a fitted effect of over 45% in size)
Method in brief: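 HEK293/TSHR, 800 cells/well; cpd 30 min RT; add cAMP-d2 + anti-cAMP-cryptate, 1 h RT; fluorescence read on plate reader. 15-pt titration, n=3.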
% is set by controls: 0 for no effect and ±100 for the full control effect.

Chain of Thyrotropin receptor (Homo sapiens) (P16473 whole entry, looked up): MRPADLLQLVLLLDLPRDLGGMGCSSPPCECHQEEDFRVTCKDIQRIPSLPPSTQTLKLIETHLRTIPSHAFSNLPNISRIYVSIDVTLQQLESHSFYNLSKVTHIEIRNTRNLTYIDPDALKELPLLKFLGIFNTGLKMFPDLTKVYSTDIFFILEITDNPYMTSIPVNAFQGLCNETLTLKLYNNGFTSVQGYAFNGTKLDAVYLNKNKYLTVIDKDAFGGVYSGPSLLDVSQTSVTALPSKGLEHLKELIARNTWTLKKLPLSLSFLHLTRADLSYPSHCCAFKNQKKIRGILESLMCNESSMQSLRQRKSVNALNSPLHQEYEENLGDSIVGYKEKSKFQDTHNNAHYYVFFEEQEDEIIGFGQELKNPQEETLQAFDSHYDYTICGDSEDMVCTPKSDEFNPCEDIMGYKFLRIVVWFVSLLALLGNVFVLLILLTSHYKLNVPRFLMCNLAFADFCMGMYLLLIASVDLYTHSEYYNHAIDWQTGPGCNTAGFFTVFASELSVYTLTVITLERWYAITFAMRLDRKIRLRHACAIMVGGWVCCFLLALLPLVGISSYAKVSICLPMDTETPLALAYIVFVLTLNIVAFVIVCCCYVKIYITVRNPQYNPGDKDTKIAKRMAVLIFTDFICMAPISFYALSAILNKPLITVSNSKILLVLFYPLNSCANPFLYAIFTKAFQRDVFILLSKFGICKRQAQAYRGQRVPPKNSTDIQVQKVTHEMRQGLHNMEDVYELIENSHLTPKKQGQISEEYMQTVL

CCCOc1ccc(S(=O)(=O)N2CCN(CC)CC2)cc1-c1nc2c(CC)n(Cc3ccccn3)nc2c(=O)[nH]1
inactive: Potency [1] | Potency [2] | outcome [3] | Potency [4] | activity change, positive = activation [5] -21.4% | Potency [6] | Potency [7] | Potency [8] | Potency [9] | Potency [10] | Potency [11] | Potency [12] | Potency [13] | Potency [14] | Potency [15]

CN(C)C(=O)Nc1ccc(Oc2ccc(Cl)cc2)cc1
inactive: Potency [1] | Potency [2] | outcome [3] | activity change, positive = activation [5] -44.7% | Potency [6] | Potency [18] | Potency [7] | Potency [10] | Potency [11] | Potency [12] | Potency [13]
active: Potency [4] 89.8 µM | Potency [16] 13.7 µM | Potency [17] 38.9 µM

CC1(C)C2=CCCC(C)(C)[C@]23CC[C@H]1C3
inactive: Potency [1] | Potency [2] | outcome [3] | Potency [4] | Potency [6] | Potency [17] | Potency [18] | Potency [7] | Potency [9] | Potency [10] | max response [19] -11.7% | Potency [11] | Potency [12] | Potency [13]
active: Potency [8] 38.9 µM

O=C(Nc1ccc([N+](=O)[O-])cc1)Nc1ccc([N+](=O)[O-])cc1
active: Potency [17] 7.56 µM | Potency [8] 13.4 µM | Potency [15] 23.9 µM
inactive: Potency [20] | Potency [2] | outcome [3] | Potency [18] | Potency [7] | Potency [10] | Potency [11] | Potency [12]

CCCCC(CC)CNCC(CC)CCCC (stereo not drawn)
inactive: Potency [1] | Potency [2] | outcome [3] | Potency [4] | Potency [16] | activity change, positive = activation [5] 4.2% | Potency [6] | Potency [18] | Potency [7] | Potency [8] | Potency [9] | Potency [10] | max response [19] 8.85% | Potency [11] | Potency [12] | Potency [13] | Potency [14] | Potency [15]

CC(C)(O)c1ccccc1CC[C@@H](SCC1(CC(=O)O)CC1)c1cccc(/C=C/c2ccc3ccc(Cl)cc3n2)c1
inactive: Potency [1] | Potency [2] | outcome [3] | Potency [4] | Potency [16] | activity change, positive = activation [5] 1.93% [at 42.5 µM] | Potency [6] | Potency [17] | Potency [18] | Potency [7] | Potency [8] | Potency [9] | Potency [10] | max response [19] 0.38% | Potency [11] | Potency [12] | Potency [13] | Potency [14] | Potency [15]

CCC(=O)Oc1ccc(/C(CC)=C(\CC)c2ccc(OC(=O)CC)cc2)cc1
inactive: Potency [20] | Potency [2] | activity change, positive = activation [5] -47.8% | Potency [6] | Potency [18] | Potency [7] | Potency [8] | Potency [10] | Potency [11] | Potency [12] | Potency [13] | Potency [14] | Potency [15]
active: Potency [16] 27.3 µM | Potency [9] 24.5 µM | Potency [19] 17.4 µM

CC(CCO)CCc1ccccc1 (stereo not drawn)
inactive: Potency [1] | Potency [2] | outcome [3] | Potency [4] | Potency [6] | Potency [17] | Potency [18] | Potency [7] | Potency [8] | Potency [9] | Potency [10] | max response [19] -8.5% | Potency [11] | Potency [12] | Potency [13] | Potency [14] | Potency [15]

NC(=O)Nc1ccc(Cl)cc1
inactive: Potency [1] | Potency [2] | outcome [3] | Potency [4] | Potency [16] | activity change, positive = activation [5] 0.227% | Potency [6] | Potency [17] | Potency [18] | Potency [7] | Potency [8] | Potency [9] | Potency [10] | Potency [11] | Potency [13]

CC(C)OCC1CO1 (stereo not drawn)
inactive: Potency [1] | Potency [2] | outcome [3] | Potency [4] | Potency [16] | activity change, positive = activation [5] -0.395% | Potency [6] | Potency [17] | Potency [18] | Potency [7] | Potency [8] | Potency [9] | Potency [10] | max response [19] 11.5% | Potency [11] | Potency [12] | Potency [13] | Potency [14] | Potency [15]

CCOC(=O)c1ccccc1C
inactive: Potency [20] | Potency [2] | Potency [4] | Potency [6] | Potency [17] | Potency [18] | Potency [7] | Potency [8] | Potency [9] | Potency [10] | max response [19] -14.1% | Potency [11] | Potency [12] | Potency [13] | Potency [14] | Potency [15]

O=C(O)c1c(O)c(-c2ccccc2)nc2ccccc12
inactive: Potency [20] | outcome [3] | Potency [4] | Potency [6] | Potency [17] | Potency [7] | Potency [8] | Potency [9] | Potency [10] | max response [19] 0.412% | Potency [11] | Potency [12] | Potency [13] | Potency [14] | Potency [15]

CC[C@H](NC(=O)c1cc(F)ccc1NS(=O)(=O)c1cccc2cccnc12)c1ccccc1
inactive: Potency [20] | Potency [2] | Potency [4] | activity change, positive = activation [5] -48.4% | Potency [17] | Potency [18] | Potency [8] | Potency [9] | max response [19] -13% | Potency [11] | Potency [12] | Potency [14]
active: Potency [16] 32.5 µM | Potency [6] 52 µM | Potency [7] 52 µM | Potency [10] 41.3 µM | Potency [13] 52 µM

CCCCC/C(=C\c1ccccc1)CO
active: Potency [4] 112 µM | Potency [8] 43.1 µM | Potency [11] 48.4 µM
inactive: Potency [20] | Potency [2] | outcome [3] | Potency [6] | Potency [18] | Potency [7] | Potency [9] | Potency [10] | max response [19] -12.8% | Potency [12] | Potency [13] | Potency [14] | Potency [15]
